We go through 23 sequences from publication PMC7819943, “Rice protein-binding microarrays: a tool to detect cis-acting elements near promoter regions in rice”.

In all, about 39,000 sequences were measured (“fluorescence intensity (a.u.)”: median about 4,300, highest 2% from about 39,000 on). The sample holds the highest values, similar sequences and a random draw of the others, so the mix is not that of the screen.

For the assay, the target named is T1, OsSMF1 (Oryza sativa, UniProt Q6ZLB0 1-436).
T1 sequence: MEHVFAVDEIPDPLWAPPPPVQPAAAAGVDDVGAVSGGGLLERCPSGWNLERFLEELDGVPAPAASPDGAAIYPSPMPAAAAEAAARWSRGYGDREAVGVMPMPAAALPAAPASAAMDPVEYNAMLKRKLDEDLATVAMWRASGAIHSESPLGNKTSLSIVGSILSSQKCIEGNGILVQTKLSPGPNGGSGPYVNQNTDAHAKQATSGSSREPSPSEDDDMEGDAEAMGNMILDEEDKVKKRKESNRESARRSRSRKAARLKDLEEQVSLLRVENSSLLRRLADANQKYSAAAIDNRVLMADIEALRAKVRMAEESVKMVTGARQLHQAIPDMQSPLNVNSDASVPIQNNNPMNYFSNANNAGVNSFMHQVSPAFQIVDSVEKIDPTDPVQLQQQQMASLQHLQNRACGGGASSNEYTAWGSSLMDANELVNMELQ
Description: protein-binding microarray (RPBM); PBS, 2% BSA, 51.3 ng/ul salmon testes DNA, 50 uM zinc acetate, 200 nM TF, 25 C, 1 h; high values mean tight binding. Particulars: protein: recombinant; tags: N-terminal polyhistidine and DsRed monomer fusion (pET32a); chain copies: 2; label: CyDye5-dUTP incorporated in the synthesized complementary strand; 3' TTTTT single-stranded linker to array surface; dsDNA, one strand shown. A digest of the protocol:
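Per-feature fluorescence intensity (arbitrary units), read on an Axon 4000B scanner, is the binding signal. Transcription factors carrying an N-terminal polyhistidine tag and DsRed fusion were expressed in E. coli BL21-CodonPlus and purified on Ni–NTA. A custom Agilent array, made double-stranded by primer extension with Cy5-dUTP and blocked with 2% BSA, was incubated with 200 nM protein in PBS, 2% BSA, salmon testes DNA and 50 µM zinc acetate at 25 °C for 1 h and then washed.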
For “TCACTCAAATTTACAGTGCATTTTCTTGTAAGTTACAGTGCGGAGTCACCTAGTGCAG”, the binding signal was 4800 fluorescence intensity (a.u.).

On to “TAGCTCGTACTCCTACATCGTAGCCACCGCGCCTCCCATGCGGAGTCACCTAGTGCAG”, for which the binding signal is 3640 fluorescence intensity (a.u.).

Turning to “AAACAAAGTGGCACAGATAAAATGGAACATAGAAGTGGCACGGAGTCACCTAGTGCAG”, the binding signal is 40700 fluorescence intensity (a.u.).

“TTACTAGTACATTTAATATATTTATTTAATGTATTTGTATCGGAGTCACCTAGTGCAG”: the binding signal was 3140 fluorescence intensity (a.u.).

Turning to “GTCCCTATCACATCGGATGTTTGAACAAAACAGAATATACCGGAGTCACCTAGTGCAG”, the binding signal was 45600 fluorescence intensity (a.u.).

For “CCTCAGGCCGCCTCTCGTGCTGTACACGTAGGATAGCTACCGGAGTCACCTAGTGCAG”, the binding signal is 46200 fluorescence intensity (a.u.).

On to “GTCACCTAAGTGCCATGTCAACGCCACGTGGAAAGAAGACCGGAGTCACCTAGTGCAG”, for which the binding signal was 25100 fluorescence intensity (a.u.).

Regarding “GGCGCCGTGCCGTAATCCATCTCCTCCGTCGTCCAACCTCCGGAGTCACCTAGTGCAG”, the binding signal was 44900 fluorescence intensity (a.u.).

With “CCATGGCACCTCCTCCTACGCCAGCACCGCTGCCGTGATGCGGAGTCACCTAGTGCAG”, the binding signal was 4800 fluorescence intensity (a.u.).

Consider “GAGAGAGTGTAGGTTGCCGATGACGTTCCAAATATTGATCCGGAGTCACCTAGTGCAG”, for which the binding signal is 4490 fluorescence intensity (a.u.).

Consider “CTTATCTACTTGATATTTGCATATGTATACAGTTTTACTGCGGAGTCACCTAGTGCAG”, for which the binding signal is 3220 fluorescence intensity (a.u.).

Consider “ATTTCCAGTAAAAGTGGCATTGTTCAGACTTCAGTCATTACGGAGTCACCTAGTGCAG”, for which the binding signal was 3530 fluorescence intensity (a.u.).

Regarding “AATTATGTTTTATAAGACGTTAGCATTTAAACTACAATCCCGGAGTCACCTAGTGCAG”, the binding signal is 55600 fluorescence intensity (a.u.).

As to “TTACTGGTGATATTTATTTTGACAAGTGCTTTTATTTGTACGGAGTCACCTAGTGCAG”, the binding signal is 3930 fluorescence intensity (a.u.).

Consider “ATCATAGTATGCCGTACGGCCTGGACCTTCTGTCACGTGGCGGAGTCACCTAGTGCAG”, for which the binding signal is 5660 fluorescence intensity (a.u.).

“CAAGTGATAATCTATACCTAGTTGATGATGCCAATATCATCGGAGTCACCTAGTGCAG”: the binding signal is 4340 fluorescence intensity (a.u.).

As to “CATGTCAGGACGCCACGTCATCATGCTCTCTCTTTCCCCTCGGAGTCACCTAGTGCAG”, the binding signal was 33600 fluorescence intensity (a.u.).

As for “CGTCCACGTCCATCTCCGCCGCTGACAGCACCAGCTCTTCCGGAGTCACCTAGTGCAG”, the binding signal was 5020 fluorescence intensity (a.u.).

For the sequence “GATTCATTTAACAATTATATGAATGTGGGAAATGCTAGAACGGAGTCACCTAGTGCAG”, the binding signal was 44400 fluorescence intensity (a.u.).

Take “CCACCACGCTTTCCCCGCGCGATGACTCCGCCGCCGCGCCCGGAGTCACCTAGTGCAG”: the binding signal was 5400 fluorescence intensity (a.u.).

With “GGGCCCCTCCCAAATCTCCCATGGTTCCATCCATCCCCATCGGAGTCACCTAGTGCAG”, the binding signal was 3890 fluorescence intensity (a.u.).

“CGTATCTCATCTTTTCGTTTATACTTATACTTATCAGTCACGGAGTCACCTAGTGCAG”: the binding signal is 3230 fluorescence intensity (a.u.).

Take “TCCGTCGCGATTCGCCACCTCGCCCTCGTCTCGTTTTAGCCGGAGTCACCTAGTGCAG”: the binding signal was 3450 fluorescence intensity (a.u.).
